Assay [1] can be described thus: NCI Yeast Anticancer Drug Screen. Data for the rad50 strain (AID 155).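 Also: 0% = growth of vehicle-only cultures of the same strain.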 To be noted: S. cerevisiae rad50 strain growth inhibition; at 50.0 µM; hits give high values. In short, it runs like this: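 Inhibition values express reduced yeast growth in compound-treated cultures relative to vehicle-treated controls.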
Assay [2] is described as follows: NCI Yeast Anticancer Drug Screen. Data for the mec2-1 strain (AID 157). To be noted: S. cerevisiae mec2-1 strain, at 50.0 µM, hits give high values. In short, it runs like this: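 Test agents were screened against the mec2-1 yeast strain, with defined DNA repair or cell cycle alteration. Growth was scored as inhibition against vehicle-only controls.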
The nature of assay [3]: NCI Yeast Anticancer Drug Screen. Data for the sgs1 mgt1 strain (AID 161).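 Also: 0% = growth of cultures given vehicle only.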 To be noted: S. cerevisiae sgs1 mgt1 strain, at 50.0 µM, hits give high values. The essentials: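 Read-out: growth inhibition vs vehicle controls. Cells: mutant yeast strain deficient in DNA damage repair.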
Assay [4] can be described thus: NCI Yeast Anticancer Drug Screen. Data for the cln2 rad14 strain (AID 165).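 Also: 0% = growth equal to vehicle treated cultures.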 To be noted: S. cerevisiae cln2 rad14 strain, at 50.0 µM, hits give high values. In short, it runs like this:
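Growth of compound-exposed yeast (cln2 rad14 genotype) measured and expressed as inhibition relative to vehicle.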

A short description of assay [5]: NCI Yeast Anticancer Drug Screen. Data for the bub3 strain (AID 167). To be noted: S. cerevisiae bub3 mutant strain, at 50.0 µM, hits give high values. In short, it runs like this:
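Steps: expose the mutant yeast strain to compound; grow alongside vehicle-treated cultures; measure growth; express inhibition against the vehicle cultures.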

The nature of assay [6]: NCI Yeast Anticancer Drug Screen. Data for the mlh1 rad18 strain (AID 175). To be noted: S. cerevisiae mlh1 rad18 strain growth inhibition; at 50.0 µM; hits give high values. In short, it runs like this:
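In this whole-cell yeast screen, a strain with altered DNA damage repair is challenged with compound, and its growth is measured against matched vehicle-treated controls.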

Compounds without any hit were thinned out: in the full panel of roughly 79,000, 15% have a hit. A number with no mark means an inactive call. Calls of active or inactive are those of the source. Rule as the data show it: active = growth inhibition above about 70%; inactive = the rest.

As to `O=C(O)C#Cc1ccc([N+](=O)[O-])cc1`, the growth inhibition in assay [1] was 13.6%; in assay [2], -7.6%; in assay [3], 2.35%; in assay [4], -20.2%; in assay [5] it was -11.9%; in assay [6], 16.5%.
Take `N#Cc1cc(Cl)ccc1N=Cc1c(Cl)cccc1Cl`: the growth inhibition was 19.4% in assay [1]; 16.5% in assay [2]; 39.4% in assay [3]; 14.6% in assay [4]; -6.55% in assay [5]; 12.8% in assay [6].
Regarding `CCOC(=O)/C(C#N)=C1/Sc2c(ncn(/N=C/c3ccc(OC)cc3)c2=O)N1c1ccccc1`, the growth inhibition in assay [1] is 26.7%; in assay [2], -2.85%; in assay [3] it was 6.45%; in assay [4], -45.3%; in assay [5], -12.8%; in assay [6], 4.4%.
On to `NC(=O)c1ccc[n+](CCCCCCCCCCC(=O)[O-])c1`, for which the growth inhibition in assay [1] is -7%; in assay [2] it was 7.05%; in assay [3], 0.8%; in assay [4], -15%; in assay [5] it was 4.75%; in assay [6], 1.95%.
On to `COc1nc(N)c(NC(C)=O)c(=O)n1C`, for which the growth inhibition is 3.9% in assay [1]; -19.2% in assay [2]; -21.4% in assay [3]; -4.3% in assay [4]; -22.6% in assay [5]; 9% in assay [6].
With `CC12CCC(CC1=O)C2(C)CCC(N)=O` (stereo not given), the growth inhibition in assay [1] was -1.55%; in assay [2], -12%; in assay [3], 18.2%; in assay [4] it was -11.7%; in assay [5], -17.9%; in assay [6] it was -8.8%.
With `CC1(C)CCCC/C1=N\Nc1ccc([N+](=O)[O-])cc1[N+](=O)[O-]`, the growth inhibition is -29.2% in assay [1]; 5.2% in assay [2]; -2.8% in assay [3]; -22.2% in assay [4]; 1.1% in assay [5]; 22.1% in assay [6].
Turning to `CC(C)NC1(C(N)=O)CCN(Cc2ccccc2)CC1`, the growth inhibition is 7.85% in assay [1]; -17.2% in assay [2]; 8.1% in assay [3]; -3.15% in assay [4]; -51.9% in assay [5]; 18.1% in assay [6].
As for `Cc1nn(CO)c(C)c1Br`, the growth inhibition in assay [1] is 9.8%; in assay [2], -18.4%; in assay [3], 5.9%; in assay [4] it was 21.8%; in assay [5] it was -2.6%; in assay [6] it was 11.7%.
Take `CC(=O)N=C1CSc2ccccc2N1C`: the growth inhibition in assay [1] is -1.15%; in assay [2], -7.2%; in assay [3], -7.9%; in assay [4] it was -40.4%; in assay [5] it was -15.5%; in assay [6], -8.9%.
With `CN(C)c1ccc(/C=C/C=C(/C#N)c2ccccc2)cc1`, the growth inhibition was 14.8% in assay [1]; 8.5% in assay [2]; 2.9% in assay [3]; 32.2% in assay [4]; 24.3% in assay [5]; 2.65% in assay [6].
For `COc1ccc(CC(N)C(N)=O)cc1` (stereo not given), the growth inhibition in assay [1] is -6.25%; in assay [2], -0.65%; in assay [3], -4%; in assay [4], -12%; in assay [5], -0.3%; in assay [6] it was 6.5%.
Take `Cc1cccn(C(=O)c2ccccc2)c1=N`: the growth inhibition in assay [1] is -8.2%; in assay [2], 4.1%; in assay [3] it was 1.35%; in assay [4], -41.7%; in assay [5], -16.9%; in assay [6] it was 29.3%.
On to `CN(N)c1cc(=O)n(C)c(=O)n1C`, for which the growth inhibition in assay [1] is -1.35%; in assay [2], -1.2%; in assay [3], -10.7%; in assay [4], -45.1%; in assay [5] it was -3.05%; in assay [6], 15.6%.
On to `COc1ccc(CC2=NCCc3cc(OCc4ccccc4)c(OC)cc32)cc1OCc1ccccc1`, for which the growth inhibition in assay [1] is 66.8%; in assay [2], 55%; in assay [3] it was 52.5%; in assay [4] it was 30.6%; in assay [5], 78.5% (active); in assay [6], 93.8% (active).
On to `CC(C)(C)N(Cc1ccccc1)C(=O)Nc1ccccc1`, for which the growth inhibition was 6.45% in assay [1]; 3.95% in assay [2]; 21.5% in assay [3]; 1.35% in assay [4]; 32.3% in assay [5]; 7.4% in assay [6].
For `CCN(CC)C(=O)Cc1[nH][nH]c(=O)c1C(=O)N(CC)CC`, the growth inhibition in assay [1] was -31.9%; in assay [2] it was 2.45%; in assay [3] it was -42.9%; in assay [4], -7.6%; in assay [5] it was -28.6%; in assay [6] it was -41.3%.
`COc1cc(C2c3cc4c(cc3OC(C)(OC)C2C(C)=O)OCO4)cc(OC)c1O` (stereo not given): the growth inhibition was 4.05% in assay [1]; -6.25% in assay [2]; -24.6% in assay [3]; -2.9% in assay [4]; -1.2% in assay [5]; -0.35% in assay [6].
In the case of `C\C(=C/C(=N/N=C\c1ccccc1O)c1ccccc1)c1ccccc1`, the growth inhibition in assay [1] was 13.8%; in assay [2], 10.9%; in assay [3], -4.45%; in assay [4] it was -3.5%; in assay [5], 5.6%; in assay [6], 5.15%.
On to `O=C(O)c1c(O)ccc(O)c1C(=O)O`, for which the growth inhibition in assay [1] is -38.5%; in assay [2], -30.8%; in assay [3] it was -29.7%; in assay [4], -21.1%; in assay [5] it was -8.8%; in assay [6] it was -11.2%.

Source of the values: PubChem BioAssay (NCI).
